Compounds without any hit were thinned out: in the full panel of roughly 83,000, 20% have a hit.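 Single-concentration screen, 48 h exposure, 96-well plates. Endpoint: percent growth. Below 10 = active.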 A number with no mark means an inactive call. Active and inactive are the calls of the source.

Common to all, as to test: NCI-60 one-dose screen, 48 h (100 = growth as untreated, 0 = no growth, -100 = all killed)
What all share (details): 10 µM unless noted

Assay [1] has as its system K-562 leukemia.
Assay [2] concerns MALME-3M melanoma.
The subject of assay [3] is MDA-MB-231 breast.
Assay [4] concerns SF-268 CNS.
Assay [5] relates to SF-295 CNS.
Assay [6] relates to SF-539 CNS.
For assay [7], the system named is UACC-257 melanoma.
The test system of assay [8] is M14 melanoma.
In assay [9] the test system is RXF 393 renal.
Assay [10] has as its system DU-145 prostate.

For the compound `O=C(NCCCl)NCCN1c2nc3ccccc3cc2Sc2cc3ccccc3nc21`, the growth is 21.5% in assay [1]; 60.4% in assay [2]; 39.5% in assay [3]; 44.2% in assay [4]; 409% in assay [5]; 38.3% in [6]. The growth in assay [7] is 65.8%; in assay [8], 69.2%.

As for `Cc1ccc(-c2cc(-c3ccccc3)n(-c3ccccc3)n2)cc1`, the growth was 81.2% in assay [1]; 87.6% in [2]; 112% in [3]; 98.3% in assay [4]; 156% in assay [5]; 115% in [6]. In addition, the growth was 98.1% in [7] and 110% in assay [8].

In the case of `COc1cc(/C=N/NC(=O)c2ccc(C(F)(F)F)nc2Nc2ccc(Cl)cc2C)ccc1O`, the growth is 15.2% in assay [1]; 15.1% in assay [2]; 53.1% in assay [3]; 34.9% in [4]; 7.59% (active) in assay [5]; 30.4% in assay [6]. In addition, the growth in [7] was 57.2%; in [8], 50.9%.

For `O=C(Nc1ccc(Cl)cc1)Nc1nc2ccc(OC(F)(F)F)cc2o1`, the growth in [1] was 60.7%; in assay [2], 128%; in assay [3], 109%; in assay [9] it was 78.9%; in [4], 123%; in assay [5], 70.1%. The growth was 104% in assay [6] and 114% in [7].

As for `CC(=O)O[C@H]1CC[C@@]2(C)C(=CC[C@@H]3[C@@H]2CC[C@]2(C)C(c4cccnc4)=CC[C@@H]32)C1`, the growth in [10] is 94.9%; in assay [2], 72.6%; in [3] it was 86.3%; in assay [4] it was 76.4%; in assay [5], 43.3%; in assay [6], 28.7%. The growth in assay [8] was 72.7%.

With `O=C(N/N=C/c1cccc(O)c1)c1ccc(C(F)(F)F)nc1Nc1cccc(C(F)(F)F)c1`, the growth was 5.13% (active) in assay [1]; 1.33% (active) in assay [2]; -26.8% (active) in assay [3]; 17.6% in [4]; -39.3% (active) in assay [5]; 7.23% (active) in assay [6]. The growth in [7] is 19.6%; in assay [8], 35.7%.

`COc1ccc(Cl)cc1Nc1nc(C(F)(F)F)ccc1C(=O)N/N=C/c1c(Cl)cccc1Cl`: the growth is 33.8% in assay [1]; 69.3% in [2]; 46.3% in assay [3]; 65% in assay [4]; 13.8% in assay [5]; 20.6% in assay [6]. The growth in assay [7] was 60.9%; in assay [8], 71.3%.

For `CCCCN1c2nc3ccccc3cc2Sc2cc3ccccc3nc21`, the growth in assay [1] was 99.4%; in assay [2] it was 117%; in assay [3], 76.4%; in [4], 91.7%; in [5], 768%; in [6], 100%. Also, the values for the growth in assay [7] and in [8] were 104% and 103%, respectively.

As to `CCOC(=O)c1sc(NC(=O)COc2ccc(/C=C3\CCc4cc(OC)ccc4C3=O)cc2)nc1C`, the growth in assay [1] is 71.7%; in [3] it was 94.1%; in assay [4], 80.1%; in assay [5], 118%; in assay [6], 95.1%; in assay [7] it was 93.7%. The growth in assay [8] was 106%.

With `COc1ccc(CNC(=O)c2c(C)n([O-])c3ccccc3[n+]2=O)cc1`, the growth is 94.9% in [1]; 153% in [2]; 103% in [3]; 99.7% in assay [4]; 111% in [5]; 112% in assay [6]. Further, the growth in assay [7] is 90.4%; in assay [8], 104%.

`Cc1ccc(S(=O)(=O)NCCN2c3nc4ccccc4cc3Sc3cc4ccccc4nc32)cc1`: the growth is 87.9% in assay [1]; 128% in assay [2]; 36.8% in assay [3]; 52.4% in [4]; 93.8% in assay [5]; 11.7% in assay [6]. For the same compound, the figures for the growth in assay [7] and in assay [8] were 54.7% and 77.4%, respectively.

In the case of `O=C(COc1ccc(/C=C2\Oc3ccc4ccccc4c3C2=O)cc1)c1ccc([N+](=O)[O-])cc1`, the growth in assay [1] was 79.4%; in [2] it was 85.8%; in assay [3], 94.9%; in assay [4], 96.9%; in assay [5] it was 105%; in assay [6] it was 65.6%. Besides, the growth is 94% in assay [7] and 92.8% in [8].

As to `c1ccc(N2c3nc4ccccc4cc3Sc3cc4ccccc4nc32)nc1`, the growth in assay [1] was 85.7%; in assay [3], 68.4%; in assay [4], 80.8%; in assay [5], 96.1%; in assay [6], 111%; in assay [7], 87.8%. Besides, the growth in assay [8] was 109%.

With `COc1cc2c(cc1OC)C(=O)/C(=C/c1cccc(OCC(=O)c3ccccc3)c1)C2`, the growth in assay [1] was 43.8%; in assay [2] it was 145%; in assay [3], 97.9%; in assay [4], 94.9%; in assay [5] it was 104%; in [6] it was 78.2%. Besides, the growth in [7] is 95.4%; in assay [8] it was 96.3%.

As to `CCOC(=O)c1sc(NC(=O)COc2cccc(/C=C3\CCc4cc(OC)ccc4C3=O)c2)nc1C`, the growth in assay [1] was 5.6% (active); in [2], 77.1%; in [3], 89.2%; in assay [4], 69.4%; in assay [5], 90.3%; in [6], 26.4%. In addition, the growth was 84.2% in assay [7] and 89% in assay [8].

For `COc1ccc2nc(N/N=C(\C)c3ccccn3)cc(C)c2c1`, the growth in [1] is -51.5% (active); in assay [2] it was -24% (active); in assay [3] it was -63.1% (active); in assay [4], -2.13% (active); in [5] it was -81.2% (active); in assay [6], -90.6% (active). Also, the growth in [7] is 16.7%; in [8], -78.7% (active).

In the case of `CC(=O)Nc1ccc(C(=O)COc2cccc(/C=C3\CCc4ccccc4C3=O)c2)cc1`, the growth in assay [1] is 36.8%; in assay [2], 19.6%; in assay [3], 90%; in assay [4], 90.1%; in assay [5], 486%; in assay [6] it was 96.7%. Further, the growth in assay [7] is 89.8%; in assay [8], 104%.

The values above are taken from PubChem BioAssay (NCI).
